The full list was thinned out, with hits kept by preference.
Pf Dd2 inh: qHTS Primary assay for Inhibitors of Plasmodium falciparum Dd2 growth in vitro. P. falciparum Dd2 growth, SYBR Green, 72 h. Potency, µM (titrated, usually from 28.9 µM), inactives show at the top dose activity, negative = inhibition, usual class: inhibitors. hit rate 4.3% among 120,000. AID 1347417, 2020; active means well fitted inhibition curve with a large enough effect;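 further: plate controls were DMSO vehicle for no effect and reference drug for full effect; nearly all actives have a fitted effect of over 65% in size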
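Readout: SYBR Green fluorescence, 485 nm excitation, 535 nm emission, after ~16 h lysis at 37C. Before that, Dd2-infected red cells (2.5% hematocrit) grew 72 h with compound, 29 uM top final concentration.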
Active calls of the source: *; i = inactive; [ ] = remark or other dose. Potency means the concentration at half of the fitted maximal effect.

SMILES	Pf Dd2 inh
CN1CCN(CCC(=O)Nc2ccc(Cl)cc2)CC1	i
Cc1nc(-c2ccc(OC3CCN(C(=O)NC4CCCCC4)C3)cc2)no1 (centres undefined)	17.6%[5.79 µM]
CC1=C[C@@H](CNC(=O)C2CC2)[C@H](C(C)C)C[C@H]1CC(=O)N1CCOCC1	i
COC(=O)c1ccc2nc(C[C@@H]3C[C@@H](C(C)C)[C@H](CN(C)C)C=C3C)[nH]c2c1	12.6µM*
CCOC(=O)C1(Cc2ccc(OC)cc2)CCN(C(=O)C(C)Oc2ccccc2)CC1 (centres undefined)	-9.5%
CN1CCCN(C[C@@H]2CN(Cc3cccc(CCN)c3)C[C@@H]2CO)CC1	11.5%
COc1cccc(N2C(=O)NC(=NC3CCCCC3)C23CCCN(CC2CCCCC2)C3)c1 (centres undefined)	12.6µM*
O=C1NCCCCCCN(C(=O)CCc2nc3ccccc3s2)[C@H]2CCC[C@@H]12	-22.7%
Cc1ccc(C(=O)N2CCC(Oc3ccc(C(=O)N4CCOCC4)cn3)CC2)cc1	4.2%
COC[C@H]1CCCN1C(=O)CC[C@@H]1CNC(=O)[C@@H]2C[C@H](NC(=O)Nc3ccc(F)cc3F)CN12	-2.8%
Cc1ccc(C(=O)N2CCC3(CC2)N=C(c2cccc(Br)c2)NO3)cc1F	0.1%
COC1CCC12CCN(C(=O)C1CCCC1)CC2 (centres undefined)	-9.2%
CCc1nc2c(c(-c3ccc(OC)cc3)n1)CN([S+](=O)([O-])c1cccc(C(F)(F)F)c1)CC2	-8.2%
Cc1nc(N2CCC(NC(=O)Cc3ccccc3C)CC2)cc(C(F)(F)F)n1	11.7%
COC(=O)c1sc2c(c1C)c(=O)n(-c1ccccc1)c(=O)n2CC(=O)Nc1cccc(C)c1	11.2µM*
C=CCNC(=O)[C@@H]1CCCC[C@@H]1C(=O)N1CCn2nc(C(=O)O)cc2C1	0.2%
COc1ccccc1CN1CC(c2noc(-c3cc(C)cc(C)c3)n2)CC1=O (centres undefined)	i
O=C(NCCn1cccc1-c1nc(-c2ccc3c(c2)OCO3)no1)c1ccc(F)cc1	130.7%
CC(C)CNC(=O)CCC1CCN(S(=O)(=O)c2ccccc2F)CC1	-24.5%
CCN(CC)CCCNC(=O)Cn1c(-c2cccs2)cc2cc(Cl)ccc21	11.2µM*
CCCN1CCC2(CCN(C(=O)c3ccc(F)cc3)CC2)Oc2ccccc21	i
COc1ccc2nc(C[C@@H]3C[C@@H](C(C)C)[C@H](CNC(=O)C4CCCCC4)C=C3C)[nH]c2c1	12.6µM*
Cc1ccc2[nH]c(=O)c(CCC(=O)NC3CCN(Cc4ccccc4)CC3)cc2c1	7.08µM*
CN(CC1(CO)CCOCC1)C(=O)c1cc(COc2ccccc2)[nH]n1	-3.7%
O=C(c1cccc(-n2cccn2)c1)N1CCOCC(O)(CN2CCCC2)C1 (centres undefined)	-23.0%
SMILES	Pf Dd2 inh
COc1cccc(S(=O)(=O)N2CCC3(CC2)N(C)C(=O)CS3=O)c1 (centres undefined)	2.2%
Cc1ccc(-c2noc([C@@H]3CCCN3C(=O)c3ccc4c(c3)OCO4)n2)cc1	0.5%
Cc1cccc(Cn2cc(/C=C(/C#N)C(=O)Nc3cccc(Cl)c3)c3ccccc32)c1	3.55µM*
Cn1nc(C2CCN(C(=O)c3ccccc3F)CC2)c2c1CCOC2	5.3%[5.79 µM]
O=C(CCCc1ccccc1)N1CCC2(CC1)CC(N(Cc1ccccc1)C1CC1)CCO2 (centres undefined)	i
Cc1cnc(CC2CCN(S(=O)(=O)c3ccc(C#N)cc3)C2)n1C1CC1 (centres undefined)	10µM*
O=C(c1nc(-c2ccc(F)cc2)c2cnccn12)N1CCCC1	6.31µM*
COC1CN(C2CCN(C(=O)CC(C)C)CC2)C12CCOCC2 (centres undefined)	-21.4%
CC1CN(C(=O)N2CCC(C(=O)NCCC3=CCCCC3)CC2)c2cc(Cl)ccc2O1 (centres undefined)	211.7%[5.79 µM]
COc1ccccc1Cc1nc2ccccc2[nH]c1=O	45.4%
CC(=O)N1CC2(CCN(Cc3cccc(C(N)=O)c3)CC2)Cc2ccccc21	-16.5%
COc1ccc(CC(=O)N2C[C@@H](CO)[C@H](c3ccncc3)C2)cc1	11.9%
O=C(c1ccccn1)N1CCC(N2CC(OCC3CC3)C23CCOCC3)CC1 (centres undefined)	-8.4%
O=C1NCCCCCCN(Cc2ccncc2)[C@@H]2CN(C(=O)c3cccnc3)CC[C@@H]12	-15.6%
Cn1c(Cn2cccn2)nnc1C1CC(NC(=O)c2ccsc2)C1 (centres undefined)	-6.5%
COc1cccc(C2Cn3nnc(-c4nc(-c5ccc(OC(C)C)cc5)no4)c3CO2)c1 (centres undefined)	-20.4%
CC1CCC2(CC1)NC(=O)N(CC(=O)Nc1ccccc1Cl)C2=O (centres undefined)	-1.6%
CC(C)N1C(=O)C2(CCCC2)C1C(=O)NCc1ccccn1 (centres undefined)	-13.3%
Cc1c(Cl)cccc1-n1ncc(C(=O)N2CCN(C)CC2)c1C1CCN(C(=O)OC(C)(C)C)CC1	-10.4%
CCCN1C(=O)c2[nH]nc(-c3ccccc3)c2C1c1cccc(O)c1 (centres undefined)	-18.5%
COc1cccc(N2C(=O)NC(=NC3CCCC3)C23CCCN(C(=O)c2ccccc2)C3)c1 (centres undefined)	8.5%
CCNC(=O)N1CCCC(Cc2noc(-c3cnccn3)n2)C1 (centres undefined)	12.2%
COc1cc2c(C(=O)N3CCN(c4ccc(F)cc4)CC3)cn(CC(C)C)c(=O)c2cc1OC	10µM*
CCOC(=O)c1c(S(=O)(=O)N2CCCC(C(=O)Nc3cc(C)ccn3)C2)c(C)n(C)c1C (centres undefined)	i
CC(C)(C)c1cccc(CN2CCC3(CCNCC3)C2)c1O	10µM*
SMILES	Pf Dd2 inh
O=C(c1ccc(Cl)nc1)N1CCc2nc(-c3ccc(Cl)cc3)nc(-c3ccccc3)c2C1	-24.4%
O=C1N(CCCCOc2ccccc2)c2ccccc2NC12CCNCC2	7.94µM*
COC(=O)c1ccc(NC(=O)CSc2nc3c(c(=O)n(C)c(=O)n3C)n2Cc2ccccc2)cc1	25.5%
Cc1ccc(C(=O)N2CCCC3(CCNCC3)CC2)cc1Cl	-13.7%
Cc1ccc2c(CNCC(C)c3ccccc3)c(C(=O)O)n(Cc3ccccc3C)c2c1 (centres undefined)	i
COc1ccc(Cn2ccc3nc(C)c(C(=O)N4CCN(c5ccccc5)CC4)cc3c2=O)cc1	14.5%
O=C(c1ccc(Cl)s1)N1CCC2(COc3ncccc3S(=O)(=O)N2)C1 (centres undefined)	-15.1%
CCCCNC(=O)CN1C(=O)COc2ccc(S(=O)(=O)N3CCCC3)cc21	32.3%
Cc1nc2c(c(-c3ccc(O)cc3)n1)CN(Cc1cccc3ccccc13)CCC2	12.6µM*
CN(C)C[C@@H]1CN(c2ccccn2)C[C@H]1NC(=O)NC1CCCCC1	-23.1%
O=C(NCc1cccs1)C1CCc2nc(N3CCN(C(=O)C4CCC4)CC3)sc2C1 (centres undefined)	5.01µM*
Cc1ccc(N2CCN(C(=O)C[C@H]3NC(=O)c4ccccc4NC3=O)CC2)c(C)c1	-26.2%
COc1ccc(C2NC(=O)N(Cc3nc(C4CC4)no3)C3=C2C(=O)OC3)cc1 (centres undefined)	-1.5%
CC(=O)N1CCc2cc(Br)cc(S(=O)(=O)N3CCC(C(=O)Nc4ccc(C(C)C)cc4)CC3)c21	10µM*
COc1cccc(NC(=O)NC[C@H]2O[C@@H](CO)[C@@H](O)[C@H]2N2CCN(c3ccc(F)cc3)CC2)c1	i
Cc1ccc(-n2nc(C(=O)NCCc3cccc(C)c3)c3c4ccccc4n(C)c3c2=O)cc1	i
COc1ccc(C)cc1-c1ccc(COc2ccc3c(cnn3CCC(=O)O)c2)cc1	i
CC(=O)N1CCc2c(sc3c2c(=O)n(Cc2ccccc2)c(=O)n3Cc2cc(C)ccc2C)C1	-15.9%
c1cncc(-c2nc3ccncc3[nH]2)c1	-17.2%[44.1 µM]
CC1=C(C(=O)NC2CC(=O)N(Cc3cccc4ccccc34)C2)OCCO1 (centres undefined)	-20.3%

Screening data: PubChem, National Center for Advancing Translational Sciences (NCATS)
